Whole data set: some 33,000 sequences, median “E-score (-0.5 to 0.5)” near -0.012, cut for the highest 2% near 0.27. What follows is part of a selection rich in the highest values, with near analogues and random picks from the rest.
Target: T1, Vhr1 (UniProt P40522)
T1 sequence: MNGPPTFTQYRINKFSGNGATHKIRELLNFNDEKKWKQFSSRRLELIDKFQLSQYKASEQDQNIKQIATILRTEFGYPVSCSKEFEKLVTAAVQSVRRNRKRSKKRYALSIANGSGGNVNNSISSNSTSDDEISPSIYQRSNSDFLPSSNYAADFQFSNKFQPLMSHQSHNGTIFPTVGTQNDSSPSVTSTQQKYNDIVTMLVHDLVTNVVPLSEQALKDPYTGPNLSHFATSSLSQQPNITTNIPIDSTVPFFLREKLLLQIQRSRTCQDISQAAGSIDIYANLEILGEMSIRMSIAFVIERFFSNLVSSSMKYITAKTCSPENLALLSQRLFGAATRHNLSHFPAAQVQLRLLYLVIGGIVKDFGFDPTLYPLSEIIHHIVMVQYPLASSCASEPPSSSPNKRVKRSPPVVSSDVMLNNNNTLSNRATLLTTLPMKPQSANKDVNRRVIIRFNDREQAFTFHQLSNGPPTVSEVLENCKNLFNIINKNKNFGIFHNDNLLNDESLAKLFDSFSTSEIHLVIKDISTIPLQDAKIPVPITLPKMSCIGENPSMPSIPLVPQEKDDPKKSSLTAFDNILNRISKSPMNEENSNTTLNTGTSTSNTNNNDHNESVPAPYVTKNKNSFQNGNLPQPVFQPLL
Experiment: PBM E-score (8-mer binding enrichment) (E-score (-0.5 to 0.5)); higher = stronger / more preferred TF binding
Conditions: protein concentration: 200 nM; construct: GST-full length
Procedure: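 Universal 'all 10-mer' protein binding microarrays (Agilent AMADID 015681) probed with GST-tagged S. cerevisiae TFs (full-length or DBD) made by in vitro transcription/translation (PURExpress), about 100-200 nM. Bound TF was detected with fluorescent anti-GST. Each ungapped 8-mer (which stands for itself and its reverse complement) is scored by the PBM enrichment score (E-score), a modified Wilcoxon-Mann-Whitney statistic from -0.5 to +0.5, computed with the Universal PBM Analysis Suite. Scale: above 0.35 generally sequence-specific binding.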

Compared with GATAGTCC, TATAGTGA is lower in “PBM E-score” value: 0.0259 for the first, -0.0332 for the second.

Going from GATAGTCA to ACGGGAGG, the “PBM E-score” value falls from 0.357 to -0.13.

Compared with AATGTGGT, GAATCGAC is lower in “PBM E-score” value: 0.115 for the first, -0.005 for the second.

Going from ACAAATCG to ATCAGCTA, the “PBM E-score” value rises from 0.0133 to 0.0387.

Going from GAAGGATC to GGCTCAAC, the “PBM E-score” value falls from -0.0379 to -0.199.

Going from CTGGCTGA to ACAATCGT, the “PBM E-score” value falls from 0.143 to 0.0768.

Compared with CAATCCTG, ATATGGAA is higher in “PBM E-score” value: 0.122 for the first, 0.178 for the second.

Going from ATGCTGTG to AGTGTGAG, the “PBM E-score” value rises from 0.116 to 0.147.

First: AGTGTGAT
Second: AGTGTGAC
The “PBM E-score” value of the first is higher: 0.296 for the first, 0.209 for the second.

First: ACGTCAGA
Second: ACAGTTGG
The “PBM E-score” value of the first is lower: -0.0949 for the first, -0.02 for the second.

Going from CTCGAGTC to AGCGAGTA, the “PBM E-score” value falls from 0.235 to 0.119.

Going from CGCGAGTC to CGCGAGTA, the “PBM E-score” value falls from 0.355 to 0.112.

Going from AGCGAGTG to AGCGAGTC, the “PBM E-score” value rises from 0.192 to 0.275.

Going from CATCACAA to CGCCAAGA, the “PBM E-score” value falls from 0.0244 to -0.0615.

Compared with CGGAGCGA, ACTTGGGA is lower in “PBM E-score” value: 0.0369 for the first, -0.155 for the second.

Going from AGCCAGTG to AGTTGCAT, the “PBM E-score” value falls from 0.00862 to -0.0357.

Going from CACCTTAA to AAGAATCA, the “PBM E-score” value rises from -0.0968 to 0.222.

Going from CGGAATTA to AGGAATCG, the “PBM E-score” value rises from -0.193 to 0.0478.

Compared with GGGAATGA, AGGAATCC is lower in “PBM E-score” value: 0.169 for the first, 0.119 for the second.

Going from CAGAATCA to CGGAATCA, the “PBM E-score” value rises from 0.313 to 0.412.

Going from AGGAATCA to GGGAATCA, the “PBM E-score” value rises from 0.28 to 0.307.

Compared with TAGAATCA, CGGAATCC is lower in “PBM E-score” value: 0.185 for the first, 0.0628 for the second.

Going from GGGAATAA to CACTCGAG, the “PBM E-score” value rises from -0.0372 to -0.029.

Going from CTCTTCAG to TTCCTCAA, the “PBM E-score” value falls from -0.0887 to -0.19.

First: ATGGTCCG
Second: ATAGGCCA
The “PBM E-score” value of the first is higher: 0.175 for the first, -0.159 for the second.

Going from AGACTAAC to GCTAAACA, the “PBM E-score” value falls from 0.0491 to -0.0852.

Going from ACTGGCAC to ATGAAGCG, the “PBM E-score” value falls from -0.113 to -0.136.

First: TGAAATAA
Second: ACATTTAT
The “PBM E-score” value of the first is lower: -0.158 for the first, -0.0139 for the second.

First: GCTTGCGA
Second: ACTTGCGA
The “PBM E-score” value of the first is higher: 0.295 for the first, 0.0242 for the second.

First: CCTTGCGA
Second: ACTGGCCT
The “PBM E-score” value of the first is higher: -0.0209 for the first, -0.135 for the second.

Going from CAGATGTC to CGAGTCGC, the “PBM E-score” value rises from 0.105 to 0.34.

Going from CGAGTCGA to AGAGTCGC, the “PBM E-score” value rises from 0.224 to 0.338.

Compared with ATAGTCGC, CCAGTCGC is lower in “PBM E-score” value: 0.243 for the first, 0.13 for the second.

Going from AAAGTCGC to AGAGTCGG, the “PBM E-score” value rises from 0.137 to 0.329.

Going from AGAGTCTG to AGAGTCGA, the “PBM E-score” value rises from -0.106 to 0.157.

First: CCCTTCTA
Second: CTAGCTGA
The “PBM E-score” value of the first is lower: -0.218 for the first, 0.0125 for the second.

First: CTACTGAA
Second: CGCCCTCA
The “PBM E-score” value of the first is higher: 0.132 for the first, -0.16 for the second.

First: AAGGGCTC
Second: AGGGCTCG
The “PBM E-score” value of the first is lower: -0.218 for the first, -0.079 for the second.

Compared with AGCTTCTA, ATTGATTG is higher in “PBM E-score” value: -0.278 for the first, 0.0691 for the second.

Going from CGTGATTC to CGCGATTA, the “PBM E-score” value falls from 0.326 to 0.162.

Going from AGTGATTG to CGCGATTC, the “PBM E-score” value falls from 0.343 to 0.278.

First: CGTGATTA
Second: CGTGATCC
The “PBM E-score” value of the first is higher: 0.236 for the first, -0.0765 for the second.

First: AGTGATTC
Second: AGTGATTA
The “PBM E-score” value of the first is higher: 0.285 for the first, 0.216 for the second.

First: AGTGATAG
Second: AGCGATTC
The “PBM E-score” value of the first is lower: -0.0174 for the first, 0.168 for the second.

In the case of AGTGATAC, the “PBM E-score” value is reported as 0.237.
